Experiment [1] in a line: qHTS of pediatric cancer cell lines to identify multiple opportunities for drug repurposing: Primary screen for U-2 OS cells (AID 1347096). Also: nearly all actives have a fitted effect of over 50% in size. In outline: (§1)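 Cells (500-1,000/well) in growth media were settled 5 h at 37 degrees C, then given compounds for 48 h. Viability was read as CellTiter-Glo luminescence. Primary runs used MIPE at 11 points (0.78 nM-46 µM) and NPC at 8 points (0.59 nM-46 µM); follow-ups used 11 points.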

The nature of experiment [2]: qHTS of pediatric cancer cell lines to identify multiple opportunities for drug repurposing: Primary screen for Saos-2 cells (AID 1347097). Also: nearly all actives have a fitted effect of over 40% in size. In outline: (§2)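 Luminescence from CellTiter-Glo served as readout of metabolically active cells after 48 h compound exposure. Titrations: MIPE 11-point, from 0.78 nM; NPC 8-point, from 0.59 nM (final). Concentration-response curves came straight from the primary screen.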

Experiment [3] can be described thus: qHTS of pediatric cancer cell lines to identify multiple opportunities for drug repurposing: Primary screen for SK-N-SH cells (AID 1347098). Also: nearly all actives have a fitted effect of over 65% in size. In outline:
(§3)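 Cells (500-1,000/well) rested 5 h, then received compounds for 48 h; metabolically active cells were measured by CellTiter-Glo luminescence. Final concentrations spanned up to 46 µM (MIPE, 11-point) or 0.59 nM-46 µM (NPC, 8-point) in primary screens, 11-point in follow-ups.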

Experiment [4] can be described thus: qHTS of pediatric cancer cell lines to identify multiple opportunities for drug repurposing: Primary screen for LAN-5 cells (AID 1347100). In outline: as §1
Experiment [5] is described as follows: qHTS of pediatric cancer cell lines to identify multiple opportunities for drug repurposing: Primary screen for Rh18 cells (AID 1347102). Also: nearly all actives have a fitted effect of over 65% in size. In outline:
as §1

Experiment [6] in a line: qHTS of pediatric cancer cell lines to identify multiple opportunities for drug repurposing: Primary screen for OHS-50 cells (AID 1347103). Also: nearly all actives have a fitted effect of over 40% in size. The method, boiled down:
as §3

Experiment [7] in a line: qHTS of pediatric cancer cell lines to identify multiple opportunities for drug repurposing: Primary screen for RD cells (AID 1347104). Also: nearly all actives have a fitted effect of over 55% in size. In outline: as §2
Experiment [8] can be described thus: qHTS of pediatric cancer cell lines to identify multiple opportunities for drug repurposing: Primary screen for MG 63 (6-TG R) cells (AID 1347105). Also: nearly all actives have a fitted effect of over 50% in size. In outline: as §2
The nature of experiment [9]: qHTS of pediatric cancer cell lines to identify multiple opportunities for drug repurposing: Primary screen for NB1643 cells (AID 1347099). Also: nearly all actives have a fitted effect of over 50% in size. The method, boiled down: as §2
A short description of experiment [10]: qHTS of pediatric cancer cell lines to identify multiple opportunities for drug repurposing: Primary screen for BT-12 cells (AID 1347101). Also: nearly all actives have a fitted effect of over 25% in size. The method, boiled down:
as §3

Inconclusive results are not listed. Active and inactive are the calls of the source. Calls follow the shape of the dose curve; as a rule, active = well fitted curve in the direction sought with a large enough effect; inconclusive = small, poorly fitted or top-dose-only effect, or another doubt; inactive = no such curve, though single readings can be large; an effect the other way counts as inactive or inconclusive.
Potency is read from the fitted curve at half-maximal effect.

In the case of `CCN(CC)CCNC(=O)c1ccc2nc(-c3ccccc3)c(-c3ccc(CN4CCC(n5c(=O)[nH]c6ccccc65)CC4)cc3)nc2c1`, the Potency in [1] is 3.72 µM (active); in experiment [2] it was 6.62 µM (active); in experiment [3] it was 27.1 µM (active); in experiment [4], 5.9 µM (active); in experiment [5] it was 2.35 µM (active); in experiment [6] it was 3.43 µM (active). Also, the Potency was 3.32 µM (active) in [7] and 7.43 µM (active) in experiment [8].

Turning to `COc1ccc(CC2SC(=O)NC2=O)cc1C(=O)NCc1ccc(C(F)(F)F)cc1` (centres undefined), the Potency entry in experiment [1], in experiment [2], in experiment [3], in experiment [5], in experiment [6] and in [7] was “inactive” in each case. Also, the Potency result in experiment [8] is “inactive”.

With `CNc1nccc(-c2cccnc2Oc2cc(C(=O)Nc3cccc(C(F)(F)F)c3)ccc2C)n1`, the Potency in experiment [1] was 11.8 µM (active); in [2], 16.6 µM (active); in experiment [9], 11.8 µM (active); in [4], 16.6 µM (active); in [10], 19.3 µM (active); in experiment [5], 18.7 µM (active). Besides, the values for the Potency in experiment [6] and in experiment [7] were 15.3 µM (active) and 8.33 µM (active), respectively.

Take `Cn1cc(-c2ccncc2)c(-c2ccc(OCc3ccc4ccccc4n3)cc2)n1`: the Potency result in experiment [1], in [3], in [5] and in [8] was “inactive” in each case. In addition, the figures for the Potency in experiment [2] and in experiment [6] were 11.8 µM (active) and 3.06 µM (active), respectively.

For the molecule `CC[C@@]1(O)C(=O)OCc2c1cc1n(c2=O)Cc2cc3cc(O)ccc3nc2-1`, the Potency entry in experiment [1] was “inactive”. The Potency in experiment [2] was 0.0662 µM (active); in experiment [9], 0.059 µM (active); in experiment [4] it was 0.0132 µM (active); in [5], 0.418 µM (active); in experiment [6], 0.0343 µM (active); in experiment [7], 1.32 µM (active). Further, in [8], the Potency was 0.0935 µM (active).

For the molecule `CC(C)C[C@H](NC(=O)CNC(=O)c1cc(Cl)ccc1Cl)B(O)O`, the Potency in experiment [1] was 0.743 µM (active); in [2] it was 18.7 µM (active); in experiment [9], 0.59 µM (active); in [4] it was 0.132 µM (active); in [10] it was 0.344 µM (active); in experiment [5], 0.235 µM (active). Besides, the Potency was 1.32 µM (active) in experiment [7] and 0.235 µM (active) in experiment [8].

On to `CCCCCN(CCC12CC3CC(CC(C3)C1)C2)C(=O)NCCCc1ccncc1`, for which the Potency result in [1] and in experiment [3] was “inactive” each time. Also, the Potency was 18.7 µM (active) in experiment [2], 16.6 µM (active) in experiment [4] and 19.3 µM (active) in experiment [6].

Turning to `COc1cc2ncn(-c3cc(OCc4ccccc4C(F)(F)F)c(C(N)=O)s3)c2cc1OC`, the Potency in experiment [1] was 23.5 µM (active); in experiment [2] it was 10.5 µM (active); in experiment [3], 24.1 µM (active); in experiment [7] it was 1.66 µM (active); in experiment [8], 7.43 µM (active).

As for `c1nc2nc(Nc3ccc(N4CCOCC4)cc3)nc(NC3CCCCC3)c2[nH]1`, the Potency result in experiment [1] was “inactive”. Besides, the Potency was 4.69 µM (active) in experiment [2]; 1.66 µM (active) in experiment [9]; 0.469 µM (active) in [4]; 21.7 µM (active) in experiment [10]; 9.35 µM (active) in [5]; 2.17 µM (active) in experiment [6]. Besides, the values for the Potency in experiment [7] and in experiment [8] were 13.2 µM (active) and 11.8 µM (active), respectively.

Turning to `Cc1coc2c1C(=O)C(=O)c1c-2ccc2c1CCCC2(C)C`, the Potency result in experiment [1], in experiment [3] and in [8] was “inactive” throughout. Besides, the results for the Potency in experiment [2] and in experiment [5] were 1.66 µM (active) and 20.9 µM (active), respectively.

Turning to `c1ccc2c(CCNc3ccc(Nc4ccncc4)cc3)c[nH]c2c1`, the Potency entry in experiment [1] was “inactive”. Also, the Potency was 14.8 µM (active) in experiment [2]; 5.26 µM (active) in [9]; 4.18 µM (active) in [4]; 18.7 µM (active) in [5]; 6.85 µM (active) in [6]; 26.4 µM (active) in experiment [7].

For the molecule `CN1CC[C@@H](c2c(O)cc(O)c3c(=O)cc(-c4ccccc4Cl)oc23)[C@@H](O)C1`, the Potency in experiment [1] was 0.296 µM (active); in experiment [2] it was 0.148 µM (active); in experiment [3], 0.0764 µM (active); in experiment [10], 0.122 µM (active); in experiment [6], 0.122 µM (active); in experiment [7], 0.235 µM (active). Besides, in [8], the Potency is 0.148 µM (active).

As for `COc1cc(C)c(Sc2cnc(NC(=O)c3ccc(CNC(C)C(C)C)cc3)s2)cc1C(=O)N1CCN(C(C)=O)CC1` (centres undefined), the Potency entry in experiment [1] and in experiment [2] was “inactive” each time. For the same molecule, the Potency in [3] was 12.1 µM (active); in experiment [4], 2.64 µM (active); in experiment [10] it was 24.3 µM (active); in [6] it was 2.43 µM (active); in experiment [7], 14.8 µM (active); in experiment [8], 11.8 µM (active).

Regarding `CC(O)C1C(=O)N2C(C(=O)O)=C(SC3CNC(C(=O)N(C)C)C3)C(C)C12` (centres undefined), the Potency entry in experiment [1], in [2], in experiment [3], in experiment [4], in experiment [10] and in experiment [5] was “inactive” throughout. Moreover, the Potency result in [6], in [7] and in experiment [8] was “inactive” throughout.

On to `O=C(O)CCCc1c[nH]c2ccccc12`, for which the Potency result in experiment [1], in [2], in experiment [3], in experiment [5] and in [7] was “inactive” throughout.

As to `O=C(Nc1cn[nH]c1-c1nc2ccc(CN3CCOCC3)cc2[nH]1)NC1CC1`, the Potency in experiment [1] was 4.69 µM (active); in experiment [2], 0.935 µM (active); in [9], 5.26 µM (active); in experiment [4] it was 0.0105 µM (active); in experiment [10], 7.69 µM (active); in experiment [5], 0.935 µM (active). In addition, the Potency was 1.53 µM (active) in experiment [6], 5.9 µM (active) in experiment [7] and 7.43 µM (active) in experiment [8].

These data come from PubChem BioAssay (NCATS).
